From PubChem BioAssay (Tox21)
Values joined by “and” are separate entries in the source; they are usually repeats but may differ in a detail not shown here. Identical values can stand only once. Results filed as inconclusive are left out. A call without a number means that no potency is given here. Active and inactive are the calls of the source. Unless noted, calls follow the shape of the dose curve; as a rule, active = well fitted curve in the direction sought with a large enough effect in the repeat runs; inconclusive = weak or mixed curves; inactive = no such curve, though single readings can be large; an effect the other way counts as inactive or inconclusive.

Key:
[1] = qHTS assay to test for compound auto fluorescence at 460 nm (blue) in HEK293 cell free culture (AID 720681)
Method in brief: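 Blue fluorescence (Ex 405/Em 460 nm, triamterene-equivalent) was read immediately after pin transfer of compound or DMSO into medium (DMEM, 10% FBS) without cells.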

[2] = qHTS assay to test for compound auto fluorescence at 535 nm (green) in HEK293 cell free culture (AID 720682)
Method in brief: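 Using fluorescein as calibrant, autofluorescence was quantified at 485/535 nm in cell-free DMEM containing 10% FBS after pintool addition of compound or vehicle.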

[3] = qHTS assay to test for compound auto fluorescence at 590 nm (red) in HEK293 cell free culture (AID 720683)
Method in brief: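 Red-channel autofluorescence of compounds in culture medium (DMEM, 10% FBS), no cells, measured at 540/590 nm. Rose Bengal sodium is the reference fluorophore for equivalence.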

[4] = qHTS assay to test for compound auto fluorescence at 590 nm (red) in HepG2 cell free culture (AID 720684)
Method in brief: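 No cells present: MEM + 10% FBS only. Compound pinned in, red label read (540/590 nm). Activity = fluorescence equivalent to Rose Bengal sodium.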

[5] = qHTS assay to test for compound auto fluorescence at 460 nm (blue) in HepG2 cell free culture (AID 720685)
Method in brief: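 Cell-free plates of MEM plus 10% FBS received 23 nL compound or DMSO vehicle; blue-channel (405/460 nm) intensity scored against triamterene as reference fluorophore.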

[6] = qHTS assay to test for compound auto fluorescence at 535 nm (green) in HepG2 cell free culture (AID 720686); also: potency is read from the fitted curve at half-maximal effect
[7] = qHTS assay to test for compound auto fluorescence at 460 nm (blue) in HepG2 cells (AID 720687)
Method in brief: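 Blue-channel autofluorescence (Ex/Em 405/460 nm, triamterene-equivalent) was measured after 1 hr compound exposure at 37 C, 5% CO2. Cells were HepG2, plated overnight at 37 C in MEM plus 10% FBS.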

[8] = qHTS assay for identifying genotoxic compounds that show differential cytotoxicity against isogenic chicken DT40 cell lines with known DNA damage response pathways - wild type cell line (AID 743012); also: nearly all actives have a fitted effect of over 60% in size; also: potency is read from the fitted curve at half-maximal effect
Method in brief: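 300 wt DT40 cells/well; cpd (DMSO) pintool-transferred after ~0.5 h at 37 C/5% CO2; 40 h incubation; CellTiter-Glo added, 30 min RT; luminescence read.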

[9] = qHTS assay for identifying genotoxic compounds that show differential cytotoxicity against isogenic chicken DT40 cell lines with known DNA damage response pathways - Rev3 mutant cell line (AID 743014); also: nearly all actives have a fitted effect of over 55% in size; also: potency is read from the fitted curve at half-maximal effect
[10] = qHTS assay for identifying genotoxic compounds that show differential cytotoxicity against isogenic chicken DT40 cell lines with known DNA damage response pathways - Rad54/Ku70 mutant cell line (AID 743015); also: nearly all actives have a fitted effect of over 60% in size; also: potency is read from the fitted curve at half-maximal effect
[11] = qHTS assay to identify small molecule antagonists of the androgen receptor (AR) signaling pathway using the MDA cell line - cell viability counter screen (AID 743041; also: nearly all actives have a fitted effect of over 45% in size; also: potency is read from the fitted curve at half-maximal effect)
Method in brief: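 Using the breast carcinoma line MDA-kb2 AR-luc, test chemicals were co-incubated with R1881 for 16 h; CellTiter-Fluor reagent, added at 15.5 h, provided a fluorescence measure of live cells.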

[12] = target: Glucocorticoid receptor (Homo sapiens) (UniProt P04150); assay: qHTS assay to identify small molecule agonists of the glucocorticoid receptor (GR) signaling pathway (AID 720691; active = well fitted activation curve with a large enough effect in the signal ratio in the repeat runs, not every such curve was filed as active; the % refers to the signal ratio); settings: GR-bla HeLa, beta-lactamase reporter ratio, 18 h; activation: at 62.4 µM (top of the series)
Glucocorticoid receptor (Homo sapiens), sequence (P04150 whole entry, looked up): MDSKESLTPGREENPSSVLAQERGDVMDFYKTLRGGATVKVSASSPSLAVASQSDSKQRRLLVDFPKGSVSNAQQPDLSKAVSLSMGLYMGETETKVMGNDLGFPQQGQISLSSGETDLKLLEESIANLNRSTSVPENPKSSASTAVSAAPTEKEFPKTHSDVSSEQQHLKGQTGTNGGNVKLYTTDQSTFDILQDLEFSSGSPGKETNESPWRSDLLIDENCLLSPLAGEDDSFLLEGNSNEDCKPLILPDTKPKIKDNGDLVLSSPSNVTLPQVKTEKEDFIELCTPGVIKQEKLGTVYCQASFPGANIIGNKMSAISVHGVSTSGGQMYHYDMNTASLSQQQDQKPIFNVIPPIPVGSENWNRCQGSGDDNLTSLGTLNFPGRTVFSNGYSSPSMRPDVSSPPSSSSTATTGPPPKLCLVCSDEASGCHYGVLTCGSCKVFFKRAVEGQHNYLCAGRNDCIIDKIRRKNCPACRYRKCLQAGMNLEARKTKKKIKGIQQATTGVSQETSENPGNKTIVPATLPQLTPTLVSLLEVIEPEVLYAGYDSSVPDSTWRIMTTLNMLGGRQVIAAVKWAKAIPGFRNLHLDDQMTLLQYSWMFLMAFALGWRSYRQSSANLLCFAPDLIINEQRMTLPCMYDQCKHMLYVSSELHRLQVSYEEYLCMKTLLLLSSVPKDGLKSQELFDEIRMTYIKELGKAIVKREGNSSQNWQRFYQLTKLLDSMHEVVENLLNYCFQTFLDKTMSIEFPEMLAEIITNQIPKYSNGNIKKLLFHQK
Method in brief: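 A HeLa cervical cancer line expressing GR and a glucocorticoid response element-driven beta-lactamase gene is treated with compounds for 18 h; LiveBLAzer B/G FRET substrate is then applied and fluorescence read.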

[13] = target: Glucocorticoid receptor (Homo sapiens) (UniProt P04150); assay: qHTS assay to identify small molecule antagonists of the glucocorticoid receptor (GR) signaling pathway (AID 720692; active = well fitted inhibition curve with a large enough effect in the signal ratio in the repeat runs, not every such curve was filed as active; the % refers to the signal ratio; also: potency is read from the fitted curve at half-maximal effect)
Method in brief: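 GRE-bla HeLa line, dex-stimulated (5 nM final). Compound exposure 18 h, 37 C. Beta-lactamase FRET read after 2 h RT substrate.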

[14] = qHTS assay to identify small molecule antagonists of the glucocorticoid receptor (GR) signaling pathway - cell viability counter screen (AID 720693); also: nearly all actives have a fitted effect of over 55% in size; also: potency is read from the fitted curve at half-maximal effect
[15] = qHTS assay to identify small molecule antagonists of the androgen receptor (AR) signaling pathway - cell viability counter screen (AID 743033; also: nearly all actives have a fitted effect of over 45% in size; also: potency is read from the fitted curve at half-maximal effect)
[16] = target: Androgen receptor (Homo sapiens) (UniProt P10275); assay: qHTS assay to identify small molecule antagonists of the androgen receptor (AR) signaling pathway (AID 743035; active = well fitted inhibition curve with a large enough effect in the signal ratio in the repeat runs, not every such curve was filed as active; the % refers to the signal ratio; also: potency is read from the fitted curve at half-maximal effect)
Androgen receptor (Homo sapiens), sequence (P10275 whole entry, looked up): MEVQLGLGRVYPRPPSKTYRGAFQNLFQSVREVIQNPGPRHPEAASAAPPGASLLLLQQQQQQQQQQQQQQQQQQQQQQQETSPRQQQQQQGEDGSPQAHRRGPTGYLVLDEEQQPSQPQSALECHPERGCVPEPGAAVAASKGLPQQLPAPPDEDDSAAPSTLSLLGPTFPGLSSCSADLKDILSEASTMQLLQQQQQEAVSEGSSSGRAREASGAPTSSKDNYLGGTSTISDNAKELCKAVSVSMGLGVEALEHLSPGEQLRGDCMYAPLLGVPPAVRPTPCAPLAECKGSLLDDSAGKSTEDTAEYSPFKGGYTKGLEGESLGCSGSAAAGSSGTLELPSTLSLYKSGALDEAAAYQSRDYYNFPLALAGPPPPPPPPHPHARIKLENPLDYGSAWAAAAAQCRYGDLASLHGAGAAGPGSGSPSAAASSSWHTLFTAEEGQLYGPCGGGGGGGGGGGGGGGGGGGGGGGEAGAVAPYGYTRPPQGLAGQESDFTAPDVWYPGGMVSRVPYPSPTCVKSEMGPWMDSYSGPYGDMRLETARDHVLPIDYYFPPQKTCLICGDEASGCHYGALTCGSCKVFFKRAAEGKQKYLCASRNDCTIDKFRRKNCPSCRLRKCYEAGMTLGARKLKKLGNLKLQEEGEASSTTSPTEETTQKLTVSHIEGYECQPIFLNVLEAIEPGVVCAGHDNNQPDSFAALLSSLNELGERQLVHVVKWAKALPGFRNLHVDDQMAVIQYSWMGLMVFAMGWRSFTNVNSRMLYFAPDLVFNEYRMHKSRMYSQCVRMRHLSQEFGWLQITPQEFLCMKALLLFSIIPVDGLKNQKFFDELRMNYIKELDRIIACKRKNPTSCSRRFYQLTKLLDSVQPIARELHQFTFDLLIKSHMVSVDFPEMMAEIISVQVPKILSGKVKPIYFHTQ
Method in brief: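 In this cell-based reporter screen, compounds were tested in concentration series against R1881-activated HEK293 cells expressing beta-lactamase under UAS control; after 16 h at 37C, FRET substrate was added and fluorescence read 2 h later.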

[17] = target: Androgen receptor (Homo sapiens) (UniProt P10275); assay: qHTS assay to identify small molecule agonists of the androgen receptor (AR) signaling pathway (AID 743036; active = well fitted activation curve with a large enough effect in the signal ratio in the repeat runs, with a control signal flat, not every such curve was filed as active; the % refers to the signal ratio)
Method in brief: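 In this Tox21 qHTS, 2,000 HEK293 AR-bla cells per well were incubated with compounds for 16 h at 37C and 5% CO2. Fluorescence intensity was recorded 2 h after adding LiveBLAzer B/G FRET substrate at room temperature.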

[18] = target: Androgen receptor (Homo sapiens) (UniProt P10275); assay: qHTS assay to identify small molecule agonists of the androgen receptor (AR) signaling pathway using the MDA cell line (AID 743040; also: nearly all actives have a fitted effect of over 20% in size)
Method in brief: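 Stable MMTV-luciferase reporter in MDA-kb2 cells; note the promoter carries GR as well as AR response elements. 16 h compound treatment, 37C, 0% CO2; ONE-Glo luminescence endpoint.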

[19] = target: Androgen receptor (Homo sapiens) (UniProt P10275); assay: qHTS assay to identify small molecule antagonists of the androgen receptor (AR) signaling pathway using the MDA cell line (AID 743042; also: nearly all actives have a fitted effect of over 55% in size; also: potency is read from the fitted curve at half-maximal effect)
Method in brief: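 Antagonist mode: compounds plus R1881 agonist added to MDA-kb2 AR-luc cells, incubated 16 h at 37C. Luciferase reporter luminescence quantified, with multiplexed CellTiter-Fluor readout for cell viability.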
Tags tell the direction and shape of the fitted curve or compound fluorescence and quenching.

Row | Compound | Potency [1] | outcome [2] | outcome [3] | outcome [4] | Potency [5] | Potency [6] | Potency [7] | Potency [8] | Potency [9] | Potency [10] | Potency [11] | Potency [12] | Potency [13] | Potency [14] | Potency [15] | Potency [16] | outcome [17] | outcome [18] | Potency [19]
1 | CO/N=C(\C(=O)OC)c1ccccc1CO/N=C(\C)c1cccc(C(F)(F)F)c1 | inactive | inactive | inactive | inactive | inactive | inactive | inactive | 0.344 µM (active) | 0.273 µM (active) | 0.273 µM (active) | 5.45 µM (active) |  |  |  |  |  |  |  | 
2 | CC(Cc1ccc(OCC(=O)O)cc1)NCC(O)c1csc(C(F)(F)F)n1 (configuration not stated) | inactive | inactive | inactive | inactive | inactive | inactive |  | inactive |  | inactive | inactive | inactive | inactive | inactive | inactive |  |  |  | 
3 | Cc1c([N+](=O)[O-])c(C)c([N+](=O)[O-])c(C(C)(C)C)c1[N+](=O)[O-] | inactive | inactive | inactive | inactive | inactive | inactive | inactive | 68.6 µM (active) | 68.6 µM (active) |  |  | inactive | inactive | inactive | inactive |  |  |  | 
4 | Nc1nc(N)c(N)c(N)n1 |  |  | inactive | inactive |  | 28.2 µM [fluorescent] (active) |  | inactive |  | inactive | inactive |  |  | inactive | inactive |  |  |  | 
5 | CCn1cc[n+](C)c1 (tested in a mixture with another compound) | inactive | inactive | inactive | inactive | inactive | inactive | inactive | inactive |  | inactive | inactive |  |  | inactive | inactive |  |  |  | 
6 | Fc1ccc(C(OCCN2CCN(CCCc3ccccc3)CC2)c2ccc(F)cc2)cc1 | inactive | inactive | inactive | inactive | inactive |  | inactive | 2.11 µM (active) | 2.11 µM (active) | 3.76 µM (active) | 21.1 µM (active) |  |  | 21.3 µM (active) | 21.3 µM (active) | 15.1 µM (active) | inactive | inactive | 16.8 µM (active)
7 | [O]=[Cr](=[O])([OH])[O][Cr](=[O])(=[O])[OH] | inactive | inactive | inactive | inactive | inactive | inactive | inactive | 21.1 µM (active) [middle of 4 runs] |  |  | inactive |  | 3.08 µM (active) |  | 7.83 µM (active) and 21.8 µM (active) |  |  | inactive | inactive
8 | COP(=S)(OC)Oc1nc(Cl)c(Cl)cc1Cl | inactive | inactive | inactive | inactive | inactive | inactive | inactive |  | 61.1 µM (active) |  | inactive | inactive | inactive | inactive | inactive |  |  |  | 
9 | CC(C)(C)c1ccc(OP(=O)(Oc2ccccc2)Oc2ccccc2)cc1 | inactive | inactive | inactive | inactive | inactive | inactive | inactive | 61.5 µM (active) | 27.5 µM (active) | 19.4 µM (active) |  |  |  | inactive |  |  |  |  | 
10 | CC(C)C(Br)C(=O)NC(N)=O (configuration not stated) | inactive | inactive | inactive | inactive | inactive | inactive | inactive |  | inactive | inactive | inactive |  |  | inactive | inactive |  |  |  | 
